Results as given in PubChem BioAssay.
Results filed as inconclusive are left out. Calls of active or inactive are those of the source.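 The calls were made as follows, unless noted: active = inhibition above the screen-wide mean plus 3 SD, about 51%; inactive = the rest.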

How the values were obtained:
[1] = rapamycin-like changes in RPL19A-GFP expression – cell-based, S. cerevisiae, multiplex flow cytometry, primary screen (AID 1862; in the data active = percent of DMSO control GFP below about 86%;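 also: lower values mimic rapamycin by blocking the RPL19A rise seen in DMSO cells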); details: S. cerevisiae RPL19A-GFP strain, flow cytometry fluorescence, 3 h; at 10 µM; stronger effect = lower value
[2] = TOR pathway GLN3 branch reporter MEP2-GFP changes – S. cerevisiae, multiplex flow cytometry, primary screen (AID 1867;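 active = GFP response, as percent of the DMSO control, above the screen-wide mean plus 3 SD, about 139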;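 also: median GFP channel fluorescence of barcode-gated MEP2-GFP cells measured by flow cytometry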); details: S. cerevisiae MEP2-GFP strain, 3 h, at 10 µM, stronger effect = higher value, 100% means same as DMSO wells
[3] = TOR pathway RTG branch CIT2 reporter changes – S. cerevisiae, GFP fusion, multiplex flow cytometry, primary screen (AID 1870;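 active = percent response above a set limit, the screen-wide mean plus 3 SD, cut at about 130% in these data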;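 also: barcoded CIT2-GFP strain pooled with four other GFP strains with rapamycin as positive control; median GFP fluorescence per well over plate mean of DMSO wells so 100% = DMSO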); details: S. cerevisiae CIT2-GFP expression, 3 h, at 10 µM, stronger effect = higher value
[4] = TOR pathway LAP4-GFP level changes – S. cerevisiae, multiplex flow cytometry, primary screen (AID 1873;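 active = GFP signal, as percent of the solvent control, above the screen mean plus 3 SD, about 149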); details: S. cerevisiae LAP4-GFP expression, 3 h, at 10 µM, stronger effect = higher value
[5] = yeast AGP1-GFP level changes, GLN3 branch – cell-based, multiplex flow cytometry, S. cerevisiae, primary screen (AID 1887;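 active = GFP signal above the screen-wide mean plus 3 SD, that is over about 124.5% of the solvent control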;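 also: AGP1-GFP fusion strain of S. cerevisiae within a five-strain barcoded multiplex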); details: 3 h, at 10 µM, stronger effect = higher value
[6] = reduced mouse 2C T cell binding to pMHC/ICAM-1 vesicles – MLPCN validation set, flow cytometry, LFA-1/ICAM-1 modulator project, pilot screen (AID 2523;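 active = response below a set limit, under 55% cells CD8-positive and vesicle-bound, and CD8 cells' 90th-percentile brightness under 279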;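 as to vesicle binding response: mean PE anti-B7-1 fluorescence of CD8+ cells relative to row control; 100% = QL9-loaded vesicles with DMSO vehicle in the same plate row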); details: 2C mouse CD8+ T cells, at 7 µM, stronger effect = lower value; double positive events: measured here: CD8+/vesicle+ event percentage
[7] = molecular target: Integrin beta-1 (Homo sapiens) + Integrin alpha-4 (Homo sapiens) (UniProt P13612+P05556); assay: alpha4beta1 integrin LIBS antibody binding reduction – U937 cells, HUTS-21 mAb, flow cytometry, validation set, VLA-4 allosteric modulator project, pilot screen (AID 2674;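 active = inhibition above 50%, about 3 SD of the validation set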;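 also: antibody binding induced by the VLA-4 ligand LDV present at three times its Kd; 0% = LDV ligand with antibody and no compound and 100% = antibody without LDV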); details: HUTS-21 LIBS mAb binding, at 6.7 µM, stronger effect = higher value, binding induced by LDV ligand
[8] = calorie-restriction mimetic ROS inhibitors, yeast – validation compound set, pilot screen (AID 2706;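 active = superoxide response below 65% of plate, a cut near 3 SD across the whole screen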;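 also: yeast exposed to compound for one week at 30 degrees C before staining; 100% = mean of all compound wells on the same plate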); details: S. cerevisiae aging, superoxide DHE fluorescence; at 10 µM; stronger effect = lower value
[9] = molecular target: Beta-adrenergic receptor kinase 1 (Homo sapiens) (UniProt P25098); assay: GRK2 binders displacing RNA aptamer, biochemical, validation, human GRK2, bead flow cytometry (AID 488806;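 active = aptamer binding inhibition above 30%, about 3 SD of noise from non-fluorescent compounds; inactive = inhibition at or below 30%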); details: bead-bound GRK2, FAM-aptamer displacement, at 10 µM, stronger effect = higher value
[10] = molecular target: Beta-2 adrenergic receptor (Homo sapiens) (UniProt P07550); assay: agonist-induced loss of surface beta2AR – cell-based, FAP fluorogen, flow cytometry, validation set, pilot screen (AID 504459;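 active = percent response above 42, roughly 3 SD of non-fluorescent test compounds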;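 also: agonist-driven loss of surface beta2AR via internalization measured by FAP dye flow cytometry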); details: Am2.2-beta2AR cells, at 10 µM, stronger effect = higher value
[11] = molecular target: AP-2 complex subunit beta (Homo sapiens) (UniProt P63010); assay: beta-arrestin/AP2 interaction blockers – biochemical, validation set, GST-AP2 beads, flow cytometry, pilot screen (AID 504541;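 active = inhibition above 54%, about 3 SD of non-fluorescent compounds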;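 also: AP2 carries R879A mutation and is captured from E. coli lysate; bead-bound FITC arrestin peptide fluorescence measuring arrestin peptide binding to AP2; 0% = DMSO wells and 100% = excess unlabeled arrestin peptide control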); details: FITC arrestin peptide, at 10 µM, stronger effect = higher value, AP2 beta2 appendage fragment, R879A mutant
[12] = cytosolic pH regulators acting via V-ATPase – S. cerevisiae, pHLuorin, HTS validation (AID 504600; in the data active = response above about 15%;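 also: plate controls were DMSO for no effect and reference compound for full effect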); details: V-ATPase proton transport, at 10 µM, stronger effect = higher value
[13] = system: anti-desmoglein-3 scFv antibody binding to human DSG3; assay: blockers of pathogenic pemphigus antibody–desmoglein-3 binding – biochemical, validation compound set, bead-based, flow cytometry, pilot screen (AID 588368;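 active = binding below the plate cutoff, the plate median minus 3 SD, with a reading above zero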;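 also: signal is the median channel fluorescence of bead-bound GFP antibody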); details: Protein G beads, DSG3-Fc, scFv-GFP binding, at 10 µM, stronger effect = lower value
[14] = Nile Red efflux blockade in pump-expressing yeast – validation compound set, multiplex, phenotypic, pilot screen (AID 588506;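 active = efflux inhibition above 0.42, the validation set average plus 4 SD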;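 also: Nile Red retained in cells so higher fluorescence means more efflux inhibition; 0 = negative control wells and 1 = enniatin B 25 µM full block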); details: S. cerevisiae pump-expressing triplex, Nile Red efflux flow cytometry; at 10 µM; stronger effect = higher value; the pumps come from Candida albicans
[15] = molecular target: ATP-binding cassette sub-family B member 6 (Homo sapiens) (UniProt Q9NP58); assay: blockers of ABCB6-driven porphyrin uptake – K562-ABCB6 cells, flow cytometry, validation set, pilot screen (AID 588550); details: K562-ABCB6 porphyrin accumulation, 1 h, at 10 µM, stronger effect = higher value;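 also: 0% = DMSO wells and 100% = benzethonium chloride 70 µM positive control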
[16] = AML differentiation inducers, ER-HoxA9 marrow cells – cell-based, GFP/MAC1 double positive, flow cytometry, validation set, primary screen (AID 588685;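 active = differentiation response of at least 50%, scaled between solvent and reference control, from cells with both markers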;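 also: compound exposure lasts four days before antibody staining and flow analysis; 0% = DMSO wells and 100% = 5 µM fulvestrant positive control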); details: stronger effect = higher value, normalized: vehicle 0, fulvestrant 100

AP-2 complex subunit beta (Homo sapiens), sequence (P63010 whole entry, looked up, the tested form may be a part, one chain of several): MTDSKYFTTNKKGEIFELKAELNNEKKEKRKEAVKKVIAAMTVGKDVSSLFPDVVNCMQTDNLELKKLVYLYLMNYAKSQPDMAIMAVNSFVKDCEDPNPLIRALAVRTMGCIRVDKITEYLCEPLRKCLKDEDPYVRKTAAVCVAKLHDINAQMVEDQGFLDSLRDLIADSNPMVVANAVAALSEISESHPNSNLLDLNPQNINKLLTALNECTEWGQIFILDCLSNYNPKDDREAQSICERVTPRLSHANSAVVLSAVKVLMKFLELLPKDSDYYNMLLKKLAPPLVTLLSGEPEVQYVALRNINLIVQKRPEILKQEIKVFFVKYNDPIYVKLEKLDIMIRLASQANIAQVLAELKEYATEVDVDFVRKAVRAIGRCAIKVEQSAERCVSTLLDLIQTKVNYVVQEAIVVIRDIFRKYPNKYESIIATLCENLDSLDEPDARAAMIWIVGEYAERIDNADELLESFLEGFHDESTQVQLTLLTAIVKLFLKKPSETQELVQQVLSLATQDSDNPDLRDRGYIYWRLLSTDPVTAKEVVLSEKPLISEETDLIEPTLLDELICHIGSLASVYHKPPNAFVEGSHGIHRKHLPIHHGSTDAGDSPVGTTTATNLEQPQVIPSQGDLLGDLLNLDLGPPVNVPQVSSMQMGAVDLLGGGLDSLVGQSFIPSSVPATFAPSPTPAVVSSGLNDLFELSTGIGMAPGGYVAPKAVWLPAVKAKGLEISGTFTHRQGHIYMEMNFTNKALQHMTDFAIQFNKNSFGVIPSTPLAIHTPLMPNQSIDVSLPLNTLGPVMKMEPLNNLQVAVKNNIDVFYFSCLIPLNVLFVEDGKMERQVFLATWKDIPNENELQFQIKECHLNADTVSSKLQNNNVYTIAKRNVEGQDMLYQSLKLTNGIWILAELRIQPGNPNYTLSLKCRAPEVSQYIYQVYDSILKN
Beta-adrenergic receptor kinase 1 (Homo sapiens), sequence (P25098 whole entry, looked up): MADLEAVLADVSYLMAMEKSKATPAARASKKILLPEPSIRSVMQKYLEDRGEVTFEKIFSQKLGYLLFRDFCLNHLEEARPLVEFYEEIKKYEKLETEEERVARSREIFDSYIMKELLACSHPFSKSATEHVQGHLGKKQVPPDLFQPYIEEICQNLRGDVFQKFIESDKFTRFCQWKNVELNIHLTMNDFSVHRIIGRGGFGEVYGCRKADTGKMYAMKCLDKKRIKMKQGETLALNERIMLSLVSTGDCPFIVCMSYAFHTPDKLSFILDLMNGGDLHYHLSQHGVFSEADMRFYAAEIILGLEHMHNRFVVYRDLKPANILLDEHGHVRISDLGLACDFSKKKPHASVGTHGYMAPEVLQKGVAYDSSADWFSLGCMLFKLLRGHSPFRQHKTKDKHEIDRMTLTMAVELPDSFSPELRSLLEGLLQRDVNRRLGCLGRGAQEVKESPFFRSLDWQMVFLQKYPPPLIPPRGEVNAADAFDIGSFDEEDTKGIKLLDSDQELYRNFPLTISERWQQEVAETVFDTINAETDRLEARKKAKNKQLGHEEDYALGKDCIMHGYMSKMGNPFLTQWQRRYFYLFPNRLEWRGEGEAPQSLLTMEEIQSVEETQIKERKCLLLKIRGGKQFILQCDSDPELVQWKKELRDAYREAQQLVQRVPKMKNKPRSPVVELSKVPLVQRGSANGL
ATP-binding cassette sub-family B member 6 (Homo sapiens), sequence (Q9NP58 whole entry, looked up): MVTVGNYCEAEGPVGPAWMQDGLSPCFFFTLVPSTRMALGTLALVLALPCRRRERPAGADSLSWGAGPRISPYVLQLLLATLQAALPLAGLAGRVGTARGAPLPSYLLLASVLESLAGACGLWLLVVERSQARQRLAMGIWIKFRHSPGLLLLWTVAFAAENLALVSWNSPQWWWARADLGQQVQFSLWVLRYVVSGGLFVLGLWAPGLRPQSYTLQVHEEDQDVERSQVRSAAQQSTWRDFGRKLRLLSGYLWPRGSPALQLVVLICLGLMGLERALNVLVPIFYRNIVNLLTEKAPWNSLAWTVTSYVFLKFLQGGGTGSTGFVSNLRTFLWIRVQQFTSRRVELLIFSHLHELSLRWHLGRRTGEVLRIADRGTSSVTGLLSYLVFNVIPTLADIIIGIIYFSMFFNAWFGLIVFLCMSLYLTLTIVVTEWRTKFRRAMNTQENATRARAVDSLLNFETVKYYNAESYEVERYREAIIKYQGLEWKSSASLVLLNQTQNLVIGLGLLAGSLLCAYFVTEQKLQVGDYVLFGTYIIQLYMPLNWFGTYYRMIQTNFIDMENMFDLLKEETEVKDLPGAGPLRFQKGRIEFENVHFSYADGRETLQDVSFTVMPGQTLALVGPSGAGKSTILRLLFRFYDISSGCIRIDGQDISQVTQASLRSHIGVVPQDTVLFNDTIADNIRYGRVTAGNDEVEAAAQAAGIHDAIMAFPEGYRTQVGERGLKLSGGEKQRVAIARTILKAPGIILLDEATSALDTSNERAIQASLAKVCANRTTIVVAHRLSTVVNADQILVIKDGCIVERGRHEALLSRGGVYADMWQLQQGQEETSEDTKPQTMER
Integrin beta-1 (Homo sapiens) + Integrin alpha-4 (Homo sapiens), sequence (P05556 whole entry, looked up): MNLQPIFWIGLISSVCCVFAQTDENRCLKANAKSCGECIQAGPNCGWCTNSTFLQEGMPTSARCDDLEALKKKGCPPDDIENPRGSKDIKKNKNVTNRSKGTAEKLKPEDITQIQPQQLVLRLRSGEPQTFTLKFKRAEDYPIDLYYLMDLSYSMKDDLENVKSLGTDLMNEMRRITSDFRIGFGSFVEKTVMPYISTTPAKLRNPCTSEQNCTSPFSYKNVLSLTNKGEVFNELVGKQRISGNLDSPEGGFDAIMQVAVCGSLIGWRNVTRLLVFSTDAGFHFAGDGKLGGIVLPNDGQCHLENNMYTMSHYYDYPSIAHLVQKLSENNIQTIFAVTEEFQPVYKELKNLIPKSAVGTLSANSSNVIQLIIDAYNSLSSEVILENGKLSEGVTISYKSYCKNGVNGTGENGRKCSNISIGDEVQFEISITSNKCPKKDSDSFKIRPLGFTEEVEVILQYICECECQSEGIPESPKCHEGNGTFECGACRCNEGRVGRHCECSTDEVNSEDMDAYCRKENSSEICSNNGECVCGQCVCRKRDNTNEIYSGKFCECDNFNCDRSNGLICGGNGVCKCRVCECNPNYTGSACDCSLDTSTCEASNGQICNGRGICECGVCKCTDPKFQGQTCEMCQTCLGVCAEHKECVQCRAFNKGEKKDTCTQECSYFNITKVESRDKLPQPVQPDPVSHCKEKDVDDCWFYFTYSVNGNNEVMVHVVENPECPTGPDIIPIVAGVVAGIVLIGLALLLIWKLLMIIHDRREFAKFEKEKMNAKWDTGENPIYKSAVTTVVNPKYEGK
Integrin beta-1 (Homo sapiens) + Integrin alpha-4 (Homo sapiens), sequence (P13612 whole entry, looked up): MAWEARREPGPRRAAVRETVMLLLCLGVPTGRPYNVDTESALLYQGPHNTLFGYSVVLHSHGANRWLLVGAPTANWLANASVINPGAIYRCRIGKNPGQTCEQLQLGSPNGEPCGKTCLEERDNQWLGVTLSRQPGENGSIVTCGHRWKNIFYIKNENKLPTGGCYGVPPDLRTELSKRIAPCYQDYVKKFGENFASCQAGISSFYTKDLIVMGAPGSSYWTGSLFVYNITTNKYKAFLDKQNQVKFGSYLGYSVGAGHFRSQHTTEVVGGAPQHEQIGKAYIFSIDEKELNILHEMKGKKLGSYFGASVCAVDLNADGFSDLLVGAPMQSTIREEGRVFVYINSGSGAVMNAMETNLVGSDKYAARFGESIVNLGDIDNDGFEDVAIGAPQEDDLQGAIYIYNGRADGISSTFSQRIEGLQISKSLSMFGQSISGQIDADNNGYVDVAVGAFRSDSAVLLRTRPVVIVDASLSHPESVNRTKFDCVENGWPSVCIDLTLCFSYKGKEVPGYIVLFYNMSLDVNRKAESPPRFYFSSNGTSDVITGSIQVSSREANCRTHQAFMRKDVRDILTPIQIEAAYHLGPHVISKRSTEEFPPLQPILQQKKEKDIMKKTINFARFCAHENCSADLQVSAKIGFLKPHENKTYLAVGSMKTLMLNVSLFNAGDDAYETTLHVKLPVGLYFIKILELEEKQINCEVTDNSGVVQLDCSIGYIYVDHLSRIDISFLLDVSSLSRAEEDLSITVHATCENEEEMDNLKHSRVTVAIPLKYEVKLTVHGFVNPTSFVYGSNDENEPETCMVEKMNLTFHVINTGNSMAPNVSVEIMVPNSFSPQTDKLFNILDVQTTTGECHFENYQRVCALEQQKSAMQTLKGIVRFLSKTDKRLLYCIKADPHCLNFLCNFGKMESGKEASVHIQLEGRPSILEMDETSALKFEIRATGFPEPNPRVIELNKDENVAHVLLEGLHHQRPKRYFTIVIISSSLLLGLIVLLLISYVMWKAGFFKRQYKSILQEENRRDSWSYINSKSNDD
Beta-2 adrenergic receptor (Homo sapiens), sequence (P07550 whole entry, looked up): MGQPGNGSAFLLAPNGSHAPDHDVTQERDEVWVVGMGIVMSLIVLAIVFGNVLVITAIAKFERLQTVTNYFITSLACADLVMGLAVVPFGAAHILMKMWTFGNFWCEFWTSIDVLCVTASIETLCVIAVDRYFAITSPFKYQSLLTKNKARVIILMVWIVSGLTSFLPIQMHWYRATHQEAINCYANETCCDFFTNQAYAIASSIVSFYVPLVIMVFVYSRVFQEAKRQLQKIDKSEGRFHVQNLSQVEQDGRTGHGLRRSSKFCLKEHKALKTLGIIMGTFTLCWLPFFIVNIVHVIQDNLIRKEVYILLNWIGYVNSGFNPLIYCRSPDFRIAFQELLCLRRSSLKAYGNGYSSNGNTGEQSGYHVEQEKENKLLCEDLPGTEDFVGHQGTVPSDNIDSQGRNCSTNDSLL

| Compound | percent of DMSO control GFP [1] | GFP response vs DMSO [2] | percent response of DMSO control [3] | GFP response vs DMSO [4] | GFP response, % of DMSO [5] | double positive events [6] | vesicle binding response [6] | inhibition [7] | superoxide response (% of plate) [8] | aptamer binding inhibition [9] | response [10] | inhibition [11] | response [12] | binding (% of control) [13] | efflux inhibition (fraction of control) [14] | inhibition [15] | differentiation response [16] |
| --- | --- | --- | --- | --- | --- | --- | --- | --- | --- | --- | --- | --- | --- | --- | --- | --- | --- |
| COc1ccc(Br)cc1C(=O)Nc1ccc(C(=O)O)cc1 | 107% (inactive) | 105% (inactive) | 88.4% (inactive) | 127% (inactive) | 68.8% (inactive) | 63.9% | 240% (inactive) | -0.45% (inactive) | 97.6% (inactive) | 3% (inactive) | -0.63% (inactive) | -7.7% (inactive) | 1.41% (inactive) | 96.3% (inactive) | -0.04 (inactive) | -4% (inactive) | 5.13% (inactive) |
| CCOC(=O)c1cc2c(nc1N)CC(C)(CC)OC2 (stereo not drawn) | 101% (inactive) | 109% (inactive) | 91% (inactive) | 127% (inactive) | 100% (inactive) | 61.3% | 170% (inactive) | 9.13% (inactive) | 97.3% (inactive) | -1% (inactive) | -13.4% (inactive) | 38.2% (inactive) | -3.65% (inactive) | 105% (inactive) | -0.24 (inactive) | 3% (inactive) | 60% (active) |
| O[C@H]1COC2C1OC[C@@H]2O (stereo partly drawn) | 99% (inactive) | 107% (inactive) | 102% (inactive) | 115% (inactive) | 118% (inactive) | 58.3% | 204% (inactive) | 1.44% (inactive) | 87.6% (inactive) | 0% (inactive) | -28.6% (inactive) | 3.72% (inactive) | 1.96% (inactive) | 104% (inactive) | 0 (inactive) | 2% (inactive) | -4.99% (inactive) |
| Cc1ccc2c(c1)C(CCN)C(=O)N2Cc1ccccc1 (stereo not drawn) | 102% (inactive) | 104% (inactive) | 109% (inactive) | 96% (inactive) | 101% (inactive) | 66.6% | 234% (inactive) | -6.68% (inactive) | 106% (inactive) | -4% (inactive) | -2.03% (inactive) | 8.79% (inactive) | 0.57% (inactive) | 94.5% (inactive) | -0.14 (inactive) | 1% (inactive) | -2.69% (inactive) |
| CC(=O)Nc1ccccc1C(=O)C(=O)Nc1ccccc1 | 99.1% (inactive) | 99.6% (inactive) | 99.6% (inactive) | 114% (inactive) | 97.5% (inactive) | 60.9% | 83.6% (inactive) | 6.4% (inactive) | 102% (inactive) | 1% (inactive) | -12.9% (inactive) | 35.2% (inactive) | -3.86% (inactive) | 95.3% (inactive) | -0.35 (inactive) | 2% (inactive) | 29.6% (inactive) |
| CCc1nc2ccccc2n1Cc1ccc(OC)c(OC)c1 | 98.1% (inactive) | 99.6% (inactive) | 95.7% (inactive) | 107% (inactive) | 109% (inactive) | 60.7% | 132% (inactive) | 3.14% (inactive) | 105% (inactive) | 3% (inactive) | -19% (inactive) | 7.51% (inactive) | 2.99% (inactive) | 89.6% (inactive) | 0 (inactive) | 2% (inactive) | 18.7% (inactive) |
| CCCCC[C@H](O)/C=C/C1=C(CCCCCCC(=O)O)C(=O)CC1 | 105% (inactive) | 106% (inactive) | 101% (inactive) | 95.9% (inactive) | 103% (inactive) | 56.3% | 98.4% (inactive) | -9.13% (inactive) | 99.9% (inactive) | 4% (inactive) | 2.65% (inactive) | 1.77% (inactive) | 31% (active) | 101% (inactive) | 0.125 (inactive) | 3% (inactive) | -8.96% (inactive) |
| CCOC(=O)C1=C2c3ccc4ccccc4c3CC(C)(C)N2C(=O)C1=O | 104% (inactive) | 93% (inactive) | 99.6% (inactive) | 78.6% (inactive) | 85.1% (inactive) | 62% | 205% (inactive) | -4.52% (inactive) | 114% (inactive) | 3% (inactive) | 7.03% (inactive) | 1.16% (inactive) | -4.69% (inactive) | 96.8% (inactive) | -0.17 (inactive) | -3% (inactive) | -8.8% (inactive) |
| O=C1CC(c2ccc(OCCCCCOc3ccc(C4CC(=O)NC4=O)cc3)cc2)C(=O)N1 (stereo not drawn) | 105% (inactive) | 98.3% (inactive) | 97.8% (inactive) | 82.8% (inactive) | 92.9% (inactive) | 63.3% | 1500% (inactive) | 15.1% (inactive) | 95% (inactive) | 3% (inactive) | 4.67% (inactive) | -7.1% (inactive) | 2.37% (inactive) | 101% (inactive) | 0.11 (inactive) | 11% (inactive) | 24.7% (inactive) |
